# Experimental data: the supplement of paper PMC6555819
# What was measured:
# Test in all cases: PBM binding z-score (relative to random genomic background probes); higher = stronger binding; sequences stand for … in GC…GCGATTGACAGCGTAGAATGAAGG
# [1] = tested on: RARb homodimer (NR concentration 270 nM)
# Procedure, shortened: (§1)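 Binding buffer was PBS pH 7.4 with 2% milk, 0.02% Triton X-100, 1 mM DTT, 0.2 mg/mL BSA and 0.4 mg/ml salmon testes DNA. In it, ligand-free nuclear receptor dimers were incubated 1 h on custom Agilent 4×180K protein-binding microarrays carrying double-stranded probes. Antibodies against each partner (one per run) detected binding, and z-scores were calculated against random background probes after regression normalization of scanned fluorescence.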
# [2] = tested on: RARg:RXRa (NR concentration 270 nM, RXRa partner concentration 90 nM)
# Procedure, shortened: as §1
# [3] = tested on: RARg homodimer (NR concentration 270 nM)
# Procedure, shortened: as §1
# [4] = tested on: RXRa DBDmut IVT, anti-RXR (DBD mutation: RXRa K156A/R161A, NR concentration 90 nM)
# Procedure, shortened: as §1
# [5] = tested on: RXRa homodimer (NR concentration 180 nM)
# Procedure, shortened: as §1
# [6] = tested on: THRa:RXRa (NR concentration 90 nM, RXRa partner concentration 90 nM)
# Procedure, shortened: as §1
# [7] = tested on: THRa homodimer (NR concentration 90 nM)
# Procedure, shortened: as §1
# [8] = tested on: VDR homodimer (NR concentration 270 nM)
# Procedure, shortened: as §1
Sequence,PBM binding z-score [1],PBM binding z-score [2],PBM binding z-score [3],PBM binding z-score [4],PBM binding z-score [5],PBM binding z-score [6],PBM binding z-score [7],PBM binding z-score [8]
TCAGACAGGTGAACGTAACTCAGGTACGCAGTCG,0.813,0.793,0.768,0.94,1.32,0.679,0.264,0.361
GCGACTGGGGCATCACCAGGTTACCATAACTTAA,0.954,0.961,0.521,-0.237,0.427,1.92,0.551,-0.267
CGTCAAAGTCCAACTAAGGTAACGTAAAGCACGC,1.43,0.748,1.4,1.14,0.261,3.44,1.91,0.579
ATCGAAAGGTCGAAGGTGAGTATACCCACCCGAA,2.51,4.29,3.81,0.771,5.16,2.27,-0.0349,0.804
CCGACTAGGGCAAGGTTACCATAACGCACAGCCA,1.42,1.33,1.66,0.121,1.08,1.23,0.242,0.0806
CCTTACGGGTCACGAGGGTATAGCACGACGAGCG,3.35,5.85,5.72,0.613,6.79,3.56,0.0461,1.29
CCTTACGGGTCACTGACAGGATATAGCATTTGGA,2.9,4.97,4.62,1.76,5.05,2.62,0.268,0.961
CCGACTGGCGCATAAGGTTACCATAAGCCAGCCC,0.729,0.235,0.126,-0.135,0.736,2.26,1.56,0.005
TGTCAAAGTTCAAAGGTAACGCAAGTATCCACAC,3.97,6.5,6.22,4.42,7.38,3.23,0.0532,4.37
GGAACTAGGGCAAGTTGATAGCAGAGTTTGATGG,1.11,0.675,1.21,1.07,0.0337,0.0165,-0.214,0.251
TCTGCTAGGTCAGTTGGTCTGCTAACGAGCTGCC,2.11,1.92,3.27,0.135,0.318,1.08,-0.124,-0.575
TCCTATAGGTAAAAGGTGAAAGTCGGTGTGGTAA,1.55,1.83,0.492,1.1,2.64,1.56,0.0134,-0.175
GGAACGCGGGCAAGTTGATAGCAGAGTTTGATGG,-0.349,-0.36,-0.0011,0.0062,-0.242,-0.844,-0.922,-0.495
ATTGAAAGGTCGAAGGTGAGTATACCCACCCGAA,2.54,4.17,3.76,1.26,5.43,2.22,0.13,0.982
CCAGGCAGGTGAGAAGGTAACTCAGCCTCGATTA,0.294,0.181,-0.0537,-0.754,0.145,0.198,-0.116,-0.279
TCTTGTAGATCAAGCAGGTCAAGAAAGCCTGAGT,2.28,1.43,1.35,0.714,1.66,2.01,0.223,0.53
GCTAGCAGGCCATTTGGGGCACTCAATGACGGGC,-0.0146,-0.154,0.3,-0.299,-0.112,0.771,-0.695,-0.274
TCTTGTAGAACAATAGAGGTTAAGAAAGTGCGCT,1.19,0.879,0.347,0.757,1.42,1.53,-0.547,0.225
TCATATAGGTAATACAGGTGAAAGTCGGCATCTA,0.693,0.799,0.796,1.54,1.44,1.1,0.471,-0.0243
AGTCAAAGTTCACTAGGTAACGTTAGATTCAGCT,3.56,4.93,5.57,4.15,4,2.05,0.157,3.87
AGAATGAGGTTATAGGTAGATCAGGGAAGAAAGT,1.39,1.63,1.08,1.35,2.15,2.45,1.42,1.24
CCCGACAGGTGAAAGGTAACTCAGTCTGGTACGC,0.903,1.26,0.581,-0.307,2.02,1.09,0.506,-0.0778
CGAACTGGGTCAAGGACAGTGAATCTCCGCACGC,2.55,3.53,3.36,0.955,2.54,2.76,1.56,0.325
TCTCGGGGGACACGAAGGTCAGAGCTTTCCAGAG,4.17,4.68,5.9,1.89,3,3.32,1.58,1.76
ATATGTAGGTTATCGGGCCATTCAGTTTGCGCAT,1.07,0.874,0.93,0.832,0.911,1.24,0.971,1.34
ATCGAAAGGTCGAGGTGAGTATTGAGAAAGGGAA,3.11,4.2,3.88,0.619,4.12,2.93,0.768,0.377
TTGCCTAGGTCATTCAGGGGCCAGTATAGAAAGC,3.3,6.09,4.46,2.14,2.76,3.48,0.747,1.75
CCTAACGGGTCACTGACAGGTTATAGCATTTGGA,2.94,5.4,4.16,1.48,4.09,2.46,-0.159,0.931
